Measurements reported in PubChem BioAssay AID2551 (National Center for Advancing Translational Sciences (NCATS), 2010).
Among all 310,000 compounds or so, about 17,000 (5.5%) were called active. Entries that show only a call come without a potency. Not shown: some 11% with an inconclusive outcome. The sample as a whole holds a higher share of actives than the screen did. A number with no mark means an inactive call. The call rests on the fitted dose curve; in most records, active means well fitted inhibition curve with a large enough effect; inconclusive means small, poorly fitted or top-dose-only effect, or effect the other way; inactive means no such curve, though single readings can be large or run the other way.
Further: nearly all actives have a fitted effect of over 60% in size.
Potency means the concentration at half of the fitted maximal effect.

What follows are molecules tested against Nuclear receptor ROR-gamma (Mus musculus) (UniProt P51450) (assay: qHTS for inhibitors of ROR gamma transcriptional activity). Settings: Drosophila S2 Gal4-RORgamma UAS-luciferase reporter, 20 h; series mostly up to 53.6 µM.
Chain of Nuclear receptor ROR-gamma (Mus musculus) (P51450 whole entry, looked up, the tested form may be a part): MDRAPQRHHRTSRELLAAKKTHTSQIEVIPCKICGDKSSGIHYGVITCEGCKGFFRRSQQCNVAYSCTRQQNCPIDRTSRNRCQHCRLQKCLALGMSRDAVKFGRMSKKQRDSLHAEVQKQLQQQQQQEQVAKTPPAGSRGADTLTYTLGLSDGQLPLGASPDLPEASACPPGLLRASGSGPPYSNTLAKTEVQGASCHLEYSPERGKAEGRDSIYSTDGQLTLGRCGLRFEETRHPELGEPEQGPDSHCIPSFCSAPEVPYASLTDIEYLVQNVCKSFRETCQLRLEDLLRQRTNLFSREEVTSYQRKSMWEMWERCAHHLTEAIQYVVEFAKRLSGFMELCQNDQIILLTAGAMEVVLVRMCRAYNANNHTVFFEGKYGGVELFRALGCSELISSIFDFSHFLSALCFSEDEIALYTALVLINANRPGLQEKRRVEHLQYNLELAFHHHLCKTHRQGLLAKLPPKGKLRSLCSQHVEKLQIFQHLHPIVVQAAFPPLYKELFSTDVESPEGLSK
In short: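 In this cell-based reporter format, copper sulfate (700 uM final) drives Gal4–ROR gamma fusion expression from a metallothionein promoter in Drosophila Schneider cells; compounds preincubated 1 hr, reporter read after 20 hr at ambient temperature.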
For `O=S(=O)(O)c1nc2ccccc2n1Cc1ccc(Cl)cc1`, the Potency was “inactive”. For `Cc1cc(=O)oc2c(C)c(OC(C)C(=O)NC3CCN(Cc4ccccc4)CC3)ccc12` (centres undefined), the Potency was “inactive”. With `O=[N+]([O-])c1cc(Cl)cc(/C=N/NC(=S)Nc2cc(S(=O)(=O)N3CCOCC3)ccc2Cl)c1O` the Potency was “inactive”. For `CNC(=S)NNC(=O)c1cccn(Cc2ccccc2)c1=O`, the Potency was “inactive”. In the case of `CCC1(C)Cc2c(sc3nc(SC)[nH]c(=O)c23)CO1` (centres undefined), the Potency is reported as “inactive”. With `Cc1ccccc1C(=O)NC(=S)NC1CC1` the Potency was 14.1 µM (active). For `Cc1c(OC(C)C(=O)NCC2CCC(C(=O)O)CC2)ccc2c1oc(=O)c1ccccc12` (centres undefined), the Potency was “inactive”. `COc1ccccc1N1CCN(C(=O)c2cc(=O)c3cc(C)cc(C)c3o2)CC1` was tested, and the Potency was “inactive”. In the case of `COc1cc(/C=N/NC(=O)CNC(=O)c2ccncc2)ccc1OC(C)=O`, the Potency is reported as “inactive”. For `Cc1nn(C(C)(C)C)c(OC(=O)CC(C)C)c1S(=O)(=O)c1ccccc1`, the Potency was “inactive”. In the case of `COCCNc1ccc(-c2n[nH]c(=O)c3ccccc23)cc1[N+](=O)[O-]`, the Potency is reported as “inactive”. With `NNC(=O)c1nnn(-c2nonc2N)c1CN1CCCC1` the Potency was “inactive”. `COc1ccc(C(=O)Nc2ccc(N3CCC(C)CC3)cc2)cc1Br` was tested, and the Potency was “inactive”. In the case of `CCC(C(=O)NCCC(C)C)N(Cc1ccccc1Cl)C(=O)c1snc(C(N)=O)c1N` (centres undefined), the Potency is reported as “inactive”. With `O=C(Nc1ccn(Cc2ccccc2)n1)c1n[nH]c([N+](=O)[O-])c1Cl` the Potency was 7.08 µM (active). In the case of `COc1ccc2nc(Nc3nc(-c4ccncc4)cs3)sc2c1`, the Potency is reported as “inactive”. In the case of `CCOC(=O)N1CCN(Cc2nc(Cc3cccc(C(F)(F)F)c3)no2)CC1`, the Potency is reported as “inactive”. `CN(c1ccccc1)S(=O)(=O)c1cc(C(=O)Nc2nc3ccccc3[nH]2)ccc1Cl` was tested, and the Potency was 2.82 µM (active). `COc1ccc(COC(=O)N/N=C(\C)CC(=O)Nc2ccc(Cl)cc2)cc1` showed an activity change, negative = inhibition of 5.64% [at 10 µM]. `O=C(OCC(=O)N1CCN(C(=O)c2ccco2)CC1)c1cccc(O)c1` was tested, and the Potency was “inactive”. For `Cc1ccc(C(=O)NC(=S)Nc2ccc(N3CCOCC3)cc2)cc1`, the Potency was 6.31 µM (active). In the case of `O=C(c1cn(-c2ccccc2)nc1-c1cc2ccccc2oc1=O)N1CCOCC1`, the Potency is reported as “inactive”. With `O=C(CSc1nc(C2CC2)nc2ccccc12)Nc1cccc(O)c1` the Potency was “inactive”. For `Cc1cc(C)nc(S/C=C/C(=O)c2ccccc2)n1`, the Potency was 6.31 µM (active). In the case of `Cn1nccc1C(=O)N1CCCC(C(=O)c2ccc(Oc3ccccc3)cc2)C1` (centres undefined), the Potency is reported as “inactive”. `O=c1[nH]cnc2c1c(-c1ccccc1)cn2-c1ccc(F)cc1` was tested, and the Potency was “inactive”. With `COC(=O)c1sc2[nH]c(=S)n(N)c(=O)c2c1C` the Potency was 7.08 µM (active). `Cc1cccc(NC(=O)c2cccnc2Cl)n1` was tested, and the Potency was “inactive”. In the case of `Cc1cnc(CNc2nc(-c3cccnc3)nc3ccccc23)cn1`, the Potency is reported as “inactive”. `Cc1ccc2nc3c(cc(C(=O)NCCc4ccccc4)c(=N)n3CC3CCCO3)c(=O)n2c1` (centres undefined) was tested, and the Potency was “inactive”. In the case of `COc1ccccc1CC(=O)NCCc1c[nH]c2ccccc12`, the Potency is reported as “inactive”. With `O=C(NNS(=O)(=O)c1ccc([N+](=O)[O-])cc1)C1CCCCC1` the Potency was “inactive”. With `O=C1NC(c2ccccc2)Oc2ccccc21` (centres undefined) the Potency was “inactive”. `Oc1ccc(CN2CCN(c3ncccn3)CC2)cc1` was tested, and the Potency was “inactive”. In the case of `S=c1[nH]cc(-c2ccc(Cl)cc2)n1-c1ccccc1`, the Potency is reported as “inactive”. `CCC(C)(C)NC(=O)CN(C(=O)CCC(=O)Nc1nccs1)c1ccc2c(c1)OCO2` was tested, and the Potency was “inactive”. `CCCCCn1c(=O)c(C(=O)OCC)c(Cl)c2ccccc21` was tested, and the Potency was “inactive”. For `O=C(CN1C(=O)COc2ccc(Cl)cc21)Nc1ccc(N2CCOCC2)cc1`, the Potency was “inactive”. `COc1cccc(-c2noc(C3CCCN(C(=O)c4ccc(F)cc4)C3)n2)c1` (centres undefined) showed an activity change, negative = inhibition of -2.97% [at 1.91 µM]. With `Cc1ccc(S(=O)(=O)CC(=O)Nc2nnc(C)s2)cc1` the Potency was “inactive”. `CC(C)c1ccc(S(=O)(=O)NC2CCCC2)cc1` was tested, and the Potency was “inactive”. In the case of `O=C(c1cc2cc(Br)cc(Br)c2oc1=O)N1CCOCC1`, the Potency is reported as “inactive”. With `COc1ccc(/C=N/NC(=O)c2ccc(Cl)cc2)cc1COC(C)=O` the Potency was “inactive”. With `Cc1cc(C)n(CCNS(=O)(=O)c2ccc(Cl)cc2)n1` the Potency was “inactive”. With `Cc1ccc(CN(CC(=O)NC2CCCCC2)C(=O)c2csnn2)cc1` the Potency was “inactive”. With `CCCN1CNC(=S)N(CCc2ccccc2)C1` the Potency was 3.98 µM (active). For `Cc1cccc(C(=O)OCC(=O)NCC(C)C)c1O`, the Potency was “inactive”. In the case of `Cc1ccc(-c2ccc(/C=C(\C#N)C(N)=S)o2)c([N+](=O)[O-])c1`, the Potency is reported as 11.2 µM (active). In the case of `Cc1nc2ccc(NC(=S)N3CCC(C)CC3)cc2nc1C`, the Potency is reported as “inactive”. In the case of `CSc1ccccc1NC(=O)CN(C)CC(=O)Nc1ccc(Cl)cc1[N+](=O)[O-]`, the Potency is reported as 11.2 µM (active). For `Cc1c(NC(=O)c2cccnc2)c(=O)n(-c2ccccc2)n1C`, the Potency was “inactive”. With `COc1ccc(NC2CCCN(C(=O)c3ccncc3)C2)cc1` (centres undefined) the Potency was “inactive”. For `COc1ccccc1/C=C/C(=O)NC(=S)N1CCOCC1`, the Potency was 7.08 µM (active). In the case of `CCOC(=O)CSc1nc(N2CCOCC2)c2c(c1C#N)CC(C(C)C)OC2` (centres undefined), the Potency is reported as “inactive”. In the case of `O=C(CN1CCCCCC1)Nc1ccc(S(=O)(=O)N2CCCCC2)cc1`, the Potency is reported as “inactive”. In the case of `O=C(NC1CCCC1)C(c1ccc(Cl)cc1)N(C(=O)c1csnn1)C1CC1` (centres undefined), the Potency is reported as “inactive”. For `CC(=O)Nc1ccc(S(=O)(=O)Nc2cc(C)cn(Cc3ccc(C)cc3)c2=O)cc1`, the Potency was “inactive”. With `CCOc1ccc(CCNC(=O)Nc2ccccc2)cc1OCC` the Potency was “inactive”. `C[C@@H]1CC[C@@]2(OC1)O[C@H]1C[C@H]3[C@@H]4CC=C5C[C@@H](O)[C@H](O)C[C@]5(C)C4CC[C@]3(C)[C@H]1[C@@H]2C` (some centres undefined) was tested, and the Potency was “inactive”. For `CCOc1cccc(/C=N/N2C(=O)CSC2=S)c1O`, the Potency was 3.16 µM (active). With `CN(c1ccc2nc3ccccc3c(=O)n2n1)C1CCCCC1` the Potency was 0.398 µM (active). For `CCN(CC)S(=O)(=O)c1ccc(-c2cn3ccc(C)cc3n2)cc1`, the Potency was “inactive”. `Cc1ccc(SCC(=O)Nc2ncc(C)s2)cc1` was tested, and the Potency was “inactive”. For `CCOc1ccc(NC(=O)CSc2nncn2C)cc1`, the Potency was “inactive”. With `COC(=O)c1cc(Cl)c(NC(=O)c2ccco2)cc1OC` the Potency was “inactive”. For `CC(C)c1nc2cc(C(=O)NC(C)c3cnn(C)c3)ccc2o1` (centres undefined), the Potency was “inactive”. `Oc1ccc(/C=N/Nc2nc(-c3ccccc3F)nc3ccccc23)c(O)c1` was tested, and the Potency was 10 µM (active). `Cc1ccc(NC(=O)Nc2ccccc2)c(Br)c1` was tested, and the Potency was “inactive”. In the case of `CN1CCN(NC(=O)Nc2ccc(Br)cc2)CC1`, the Potency is reported as “inactive”. With `CCOc1ccc(-n2c(SCC(N)=O)nnc2-c2ccco2)cc1` the Potency was “inactive”. In the case of `CC(=O)Nc1ccc(N2C(=O)C3C4C=CC(CC4)C3C2=O)cc1` (centres undefined), the Potency is reported as “inactive”. In the case of `O=C(N/C(=C/c1ccc(Cl)cc1)C(=O)N1CCCCC1)c1ccco1`, the Potency is reported as “inactive”. With `CSc1cccc(NC(=O)CN2C(=O)COc3ccc(S(=O)(=O)N4CCOCC4)cc32)c1` the Potency was “inactive”. For `COc1ccccc1N1CCN(S(=O)(=O)CCNC(=O)c2ccc(OC(C)C)cc2)CC1`, the Potency was “inactive”. `CCN1CCCC1CNC(=O)c1cc2c(=O)n(C)c3ccccc3c2n1C` (centres undefined) was tested, and the Potency was 3.98 µM (active). In the case of `COc1ccc(C(C)NC(=O)C2CCCC2)cc1` (centres undefined), the Potency is reported as “inactive”. In the case of `Cc1ccc(OCCOc2cccc(/C=N/NC(N)=O)c2)cc1`, the Potency is reported as “inactive”. With `CC(=O)Oc1c2c(c3c(c1CC=C(C)C)O[C@@]14C(=CC5CC1C(C)(C)OC4(C/C=C(\C)C(=O)O)C5=O)C3=O)OC(C)(CCC=C(C)C)C=C2` (some centres undefined) the Potency was 5.62 µM (active). With `Cc1nn(C(C)C(=O)NCCC2=CCCCC2)c(=O)c2nn(-c3ccccc3)c(C)c12` (centres undefined) the Potency was “inactive”. For `CC1=NN(Cc2ccccc2)C(=O)/C1=C/c1ccc(N(C)C)cc1`, the Potency was “inactive”. With `CC(C)c1nc2ccc(C(=O)O)cc2[nH]1` the Potency was 8.91 µM (active). With `c1ccc(-c2cc(-c3nnc4sc(-c5ccccn5)nn34)[nH]n2)cc1` the Potency was “inactive”. With `O=C(O)c1ccc(Cn2c(=S)[nH]c3cc(Cl)ccc3c2=O)cc1` the Potency was “inactive”. For `CS(=O)(=O)N(CC(=O)Nc1ccc(F)cc1)C1CCCCC1`, the Potency was “inactive”. `CCn1cc(CN2CCN(CC(C)(C)C)C(CCO)C2)c2ccccc21` (centres undefined) was tested, and the Potency was “inactive”. With `O=c1[nH]c(CN2CCOCC2)nc2cc(Cl)ccc12` the Potency was “inactive”. For `O=c1[nH]c(NCCO)nnc1Cc1ccc(Cl)cc1`, the Potency was “inactive”. With `Cc1cc2ccccn2c1C(=O)c1cccc(F)c1` the Potency was “inactive”. For `Cc1cnc(CN(C)C(=O)C2CCC(=O)N(CCc3cccc(F)c3)C2)[nH]1` (centres undefined), the Potency was “inactive”. For `COc1ccc(C(=O)NC(C)Cn2nc(C)cc2C)cc1OC1CCN(C(C)=O)CC1` (centres undefined), the Potency was “inactive”. With `Cc1ccc(OCc2n[nH]c(=S)n2-c2ccccc2)cc1` the Potency was 0.708 µM (active). `NS(=O)(=O)c1ccc(CCNC(=O)c2nc(CS(=O)(=O)c3ccc(Cl)cc3)no2)cc1` was tested, and the Potency was “inactive”. `Cc1c(C)c(C)c2[nH]c(=S)[nH]c2c1C` was tested, and the Potency was 2.82 µM (active). `CCOC(=O)c1c(-c2ccccc2)oc2cc(Br)c(O)cc12` was tested, and the Potency was “inactive”. For `O=S(=O)(Nc1ccccc1Br)c1cccs1`, the Potency was “inactive”. With `CCCCc1nc2cc(C(=O)N3CCCCC3CCO)ccc2o1` (centres undefined) the Potency was “inactive”. In the case of `S=C(NC1CCCCC1)NN1CCOCC1`, the Potency is reported as 8.91 µM (active). For `CC1CCCN(CCCNC(=O)CN2C(=O)COc3ccc(S(=O)(=O)N4CCOCC4)cc32)C1` (centres undefined), the Potency was “inactive”. In the case of `Cc1ccc(N(Cc2cc(=O)[nH]c3ccccc23)C(=O)CCl)cc1`, the Potency is reported as 15.8 µM (active). With `Cc1ccc(OCC(=O)NNC(=S)NCc2ccccc2)cc1` the Potency was 1.26 µM (active). With `Cc1nnc(SCC(=O)N2CCN(c3ccccc3)CC2)n1-c1ccccc1` the Potency was “inactive”. With `Cc1cccc(-c2noc(CCC(=O)NC3CCCC3)n2)c1` the Potency was “inactive”. For `NC(=O)Cn1cc(/C=N\NS(=O)(=O)c2ccccc2)c2ccccc21`, the Potency was “inactive”. In the case of `Cc1ccc(C(=O)N2CCC(n3nccc3NC(=O)Nc3cccc(F)c3)CC2)cn1`, the Potency is reported as “inactive”.
